# FBW7 act: human FBW7 E3 ligase activation, primary screen. Q969H0. AlphaScreen FBW7–phospho-cyclin E peptide binding, activator screen. normalized activity (activation), % at 26.1 µM. 650,000 tested, 0.13% active; in the data active = normalized activity above about 1.9%;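 also: purified mutant Fbw7 with reduced substrate affinity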
# TEAD-YAP inh: TEAD-YAP interaction inhibition | 640,000 tested, 1.4% active | inhibition, % at 9.12 µM | HEK-TIYL cells, TEAD-Gal4/YAP UAS-luciferase luminescence | AID 1259422; in the data active = inhibition above about 32%;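 also: 0% = median of test compound wells and 100% = reference inhibitor wells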
# GPR151 activ: activates the human receptor GPR151 | 650,000 tested, 1% active | PathHunter beta-arrestin GPR151 cells, luminescence | AID 1508602 | activation, % at 11.2 µM; in the data active = activation above about 4.9%;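 also: 0% = median of compound wells and 100% = cells with positive control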
# Target sequence (Q8TDV0 whole entry, looked up): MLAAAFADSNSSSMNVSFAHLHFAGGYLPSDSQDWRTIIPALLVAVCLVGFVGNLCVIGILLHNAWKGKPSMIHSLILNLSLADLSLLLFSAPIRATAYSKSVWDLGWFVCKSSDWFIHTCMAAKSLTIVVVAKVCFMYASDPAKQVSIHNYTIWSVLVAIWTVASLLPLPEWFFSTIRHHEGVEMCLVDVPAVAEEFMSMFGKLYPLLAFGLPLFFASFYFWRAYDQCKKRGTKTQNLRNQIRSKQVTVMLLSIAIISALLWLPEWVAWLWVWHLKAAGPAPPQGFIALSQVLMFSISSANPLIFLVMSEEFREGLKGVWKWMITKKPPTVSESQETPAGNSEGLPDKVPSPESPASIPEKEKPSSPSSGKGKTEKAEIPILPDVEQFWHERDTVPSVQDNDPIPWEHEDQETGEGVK
# MITF inh: blocks human microphthalmia-associated transcription factor; AID 1259374; O75030; inhibition, % at 2.6 µM; AlphaScreen MITF homodimerization, bead proximity signal; 650,000 tested, 0.91% active; in the data active = inhibition above about 50%;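 also: 0% = vehicle wells with protein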
# Active calls of the source: *. Sampled rows, rich in hits. Any-hit rate of the full collection: about 3.5%.
SMILES,FBW7 act,TEAD-YAP inh,GPR151 activ,MITF inh
Cc1cc(NC(=O)CCN2CCN(c3ccc(Cl)cc3)CC2)no1,0.0,-1.1,-1.8,-1.9
CC(C)[C@@H](CO)Nc1ccc2ncc(-c3cccc(CO)c3)n2n1,-0.3,42.6*,-0.2,9.9
COc1ccc(-c2nc(C(N)=O)c3[nH]c(=O)n(-c4ccccc4OC)c3n2)cc1OC,-0.1,32.2*,1.4,19.2
CC(=O)N1CCc2c(sc(NC(=O)c3ccccc3Cl)c2C#N)C1,-0.1,10.9,2.9,-7.6
CSc1ccccc1NC(=O)/C=C/c1ccc([N+](=O)[O-])o1,-0.2,55.7*,-0.7,1.6
CCCC(=O)NC(c1ccccc1)c1cc([N+](=O)[O-])c2cccnc2c1O (stereo not given),-0.7,2.1,0.8,75.7*
Cn1c(CS(=O)(=O)c2ccccc2)c(C#N)c2ccccc21,0.0,34.4*,0.9,-11.3
O=C(NCC1CCC2(CCN(C(=O)C3CC3)CC2)O1)c1c(F)ccc(F)c1F (stereo not given),0.0,2.9,0.1,14.5
CCOCCOC(=O)C1=C(C)N(C)C(=O)NC1c1c(F)cccc1Cl (stereo not given),0.0,-5.6,-0.7,-6.8
CCN(CC)c1cc(C)nc(Nc2ccc(NC(=O)C(C)C)cc2)n1,0.2,47.6*,-0.9,13.0
Cc1ccccc1CN1CCC(N2CCCC2)CC1,0.2,-0.5,-0.9,47.2
Cc1ccn2c(N)c(-c3ccccc3)nc2c1,0.1,-7.8,-0.9,15.7
O=C(c1ccc(-n2cccc2)cc1)N1CCC(c2nnc(-c3ccco3)o2)CC1,2.2*,-4.2,-0.6,15.2
COc1cc([N+](=O)[O-])cc(/C=N/NC(=O)C2COc3ccccc3O2)c1O (stereo not given),0.6,2.5,-1.4,10.7
O=C(CC(NCCCN1CCOCC1)C(=O)O)Nc1cccc([N+](=O)[O-])c1 (stereo not given),0.0,1.1,-2.0,-14.0
Cc1cc(-c2n[nH]c(=S)n2-c2ccc(F)cc2)n(C)n1,-0.2,11.6,-0.2,8.0
COc1ccc(C(=O)O/N=C(\N)c2ccccn2)c(OC)c1,-0.1,40.8*,-7.5,-3.0
O=C(CN1CCOc2ccccc2C1)N1CCc2c([nH]c3ccccc23)C1c1ccccn1 (stereo not given),-0.1,0.4,1.7,-8.9
CCOc1ccc(-c2noc(CCC(=O)O)n2)cc1,0.1,50.1*,0.3,-18.3
COc1ccc2cc3c(N)nn(C(=O)c4ccco4)c3nc2c1,0.1,59.3*,1.3,-0.1
O=c1[nH]c2ccccc2nc1/C=C(\O)C(F)F,-0.1,4.3,-0.1,14.4
O=C(Nc1ccc(O)cc1C(=O)O)c1cccc([N+](=O)[O-])c1,-0.6,0.1,-5.9,53.1*
C=CCn1c(C)cc(C(=O)CSc2nc3ccccc3[nH]2)c1C,0.3,53.3*,0.0,14.6
COc1ccc(N/N=C(\C#N)C(=N)SCc2ccccc2)cc1,0.0,33.2*,0.6,2.6
N#Cc1ccc(OCC(=O)OCC(=O)NCc2ccco2)cc1,-0.1,4.1,-1.1,3.4
SMILES,FBW7 act,TEAD-YAP inh,GPR151 activ,MITF inh
COc1cc(C(=O)N/N=C(\C)c2ccccc2)cc(OC)c1OC,-0.1,60.8*,0.8,7.3
COc1ccc(-c2nc3ncnc(Nc4cc(OC)c(OC)c(OC)c4)c3[nH]2)cn1,0.6,45.6*,-1.1,19.2
COc1cc(C(C)=O)ccc1Oc1ncnc(N)c1[N+](=O)[O-],0.1,5.1,-0.7,12.4
C=CCNC(=O)CCc1nc(-c2ccc(C(C)(C)C)cc2)no1,-0.1,34.8*,-0.7,4.9
COc1cc(Nc2ncc(C)c(NCc3cccc(C(F)(F)F)c3)n2)cc(OC)c1OC,-0.1,53.5*,1.5,-5.4
COC1CCCN(C(=O)CN2Cc3ccccc3OC(c3ccccc3F)C2)C1 (stereo not given),-0.3,6.5,-0.9,-19.0
CCOc1ccc(S(=O)(=O)Nc2cc3c4c(oc3c3ccccc23)CCCC4)cc1,-0.1,48.8*,-0.7,-8.8
FC(F)(F)c1cccc(NCc2cn3cccnc3n2)c1,2.3*,-1.5,-0.2,2.5
CC(NCCO)C(=O)Nc1ccc(Cl)cc1Cl (stereo not given),0.0,-2.2,1.3,44.0
Cc1ccc(/C=N/NC(=O)C2C3CCCCC32)cc1 (stereo not given),-0.1,-27.0,0.3,-6.1
O=C(NC1CC1)c1ccc(-c2nc(NCCN3CCOCC3)c3ncn(-c4ccccc4)c3n2)cc1,0.0,67.2*,-0.5,-2.2
COc1ccc(CC(=O)Nc2cc(Nc3ccccc3-c3ncn[nH]3)ccn2)cc1,0.6,12.8,-1.0,7.3
c1ccc(Oc2ccc(Nc3nc(N4CCc5ccccc5C4)nc4c3ncn4C3CCCCC3)cc2)cc1,-0.1,0.8,1.9,5.9
CCn1c(SCC(=O)Nc2ccc(C)c(Cl)c2)nc2c1c(=O)n(C)c(=O)n2C,1.9*,3.3,1.4,10.3
Cc1ccc(CNC(=O)CCNS(=O)(=O)c2ccc3[nH]c(=O)ccc3c2)o1,-0.1,-0.8,-1.0,1.2
COc1cccc(/C=N/NC(=O)C2COc3ccccc3O2)c1O (stereo not given),-1.2,7.3,-0.2,68.8*
CC(C)(c1ccccc1)c1ccc(OCC(O)CN2CCCCC2)cc1 (stereo not given),-0.1,-2.6,-0.4,3.5
Cc1ccc(-c2nc(C=Nc3ccccc3Br)c(O)o2)cc1,-0.2,-3.4,1.8,3.8
Cc1cc(Nc2ccc(N3CCOCC3)cc2)nc(Nc2ccncc2)n1,-0.1,-2.3,-1.4,13.8
CCOc1ccc(C2/C(=C(/O)c3ccc(F)cc3)C(=O)C(=O)N2CCCCCC(=O)O)cc1 (stereo not given),0.0,4.5,-0.6,16.6
O=C(CSc1nc2ccccc2[nH]1)Nc1ccc(Cl)cn1,-0.1,75.2*,1.4,6.3
Cc1cc(C)c(C)c(OCCN2CCCC2)c1,0.0,-3.3,0.3,-3.5
COCCNC(=O)/C(C#N)=C/c1cc(C)n(-c2sc(C)c(C)c2C#N)c1C,-0.2,50.8*,0.2,-2.1
O=C(NCc1ccccc1)c1ccnc(Nc2ccc(N3CCOCC3)cc2)c1,0.2,0.7,0.3,20.6
O=[N+]([O-])c1ccc(N2CCN(Cc3cccc([N+](=O)[O-])c3)CC2)cc1,-0.2,12.2,-0.5,15.8
Fc1cc(-c2nc(Nc3ccc(-n4cnc(N5CCOCC5)n4)cc3)ncc2F)cc(N2CCOCC2)c1,-0.2,14.2,-0.4,1.2
COc1ccc(-c2cc3cccc(OC)c3oc2=O)cc1,0.3,71.4*,-7.4,-17.7
CC(C)CC(=O)N1CCC(c2nc3c(nnn3Cc3ccc(F)cc3)c(=O)[nH]2)CC1,-0.2,2.0,1.4,-0.5
COc1cc(OC)cc(C(=O)N[C@H](C(=O)NNC(=O)c2ccc(C)cc2)C(C)C)c1,0.0,0.8,-1.0,0.3
